# Reference: PubChem BioAssay (NCATS)
# Values joined by “and” are separate entries in the source; they are usually repeats but may differ in a detail not shown here. Equal entries are not always repeated. Results filed as inconclusive are left out. Entries that show only a call come without a potency. Active and inactive are the calls of the source. Unless noted, calls come from the whole dose curve.
# Legend:
# [1] = Cell Viability - MRC5 (AID 434); details: MRC5 lung fibroblast viability, qHTS;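 note: potency is the fitted concentration of half-maximal effect; cells exposed to compound for 40 hours at 37 °C; potency reflects cytotoxicity seen as loss of intracellular ATP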
# Summary of the method: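 ATP luminescence read-out (CellTiter-Glo, 20 min RT) after 40 hr, 37 °C compound exposure of 1500 MRC5 cells/well. Data normalized to DMSO (basal) and 100 uM tamoxifen (100% inhibition); AC50 from standard Hill equation.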
# [2] = target: Mitogen-activated protein kinase 10 (Mus musculus) (UniProt Q61831); assay: JNK3 AlphaScreen Assay (AID 530; active = well fitted curve in either direction with a large enough effect, not every such curve was filed as active;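 note: kinase came from lysate of stimulated human HepG2 cells; signal reports phosphorylation of biotinylated GST-cJun 1-79 at Ser73 with 10 µM ATP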); details: JNK3 lysate, c-Jun phosphorylation; series mostly up to 57.1 µM
# Summary of the method: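 Activity was read by AlphaScreen after JNK3-containing HepG2 lysate (cytokine pre-activated) phosphorylated biotinylated GST-cJun with 10 uM ATP at room temperature. Phospho-Ser73 cJun antibody with Protein-A acceptor beads provided detection.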
# [3] = Cell Viability - NIH 3T3 (AID 541; active = well fitted curve in the direction sought with a large enough effect; an effect the other way counts as inactive or inconclusive;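 note: cells exposed to compound for 40 hours; nearly all actives have a fitted effect of over 25% in size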; note: potency is the fitted concentration of half-maximal effect); details: NIH 3T3 cell viability, qHTS; activity change, negative = cytotoxicity: at 92.2 µM (top of the series)
# Summary of the method: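 Cells seeded at 1000/well, rested 5 hr at 37 °C, then dosed and incubated 40 hr at 37 °C. CellTiter-Glo added, 20 min room temperature, luminescence read. AC50 by Hill fit.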
# [4] = Cell Viability - LYMP2-001 (AID 921; active = well fitted curve in the direction sought with a large enough effect; an effect the other way counts as inactive or inconclusive; note: nearly all actives have a fitted effect of over 70% in size); details: LYMP2-001 lymphoblastoid cell viability; series mostly up to 92.2 µM
# Summary of the method: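 Cellular ATP loss read by luciferase luminescence after 24 h compound exposure at 37 C in complete medium. LYMP2-001 lymphoblastoid cells, 2500/well; qHTS concentration-response data fitted with Hill equation for AC50.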
# [5] = MultiTox-Fluor Cytotoxicity Assay - LYMP1-002 - Dead Cells (AID 960; active = well fitted curve in the direction sought with a large enough effect; an effect the other way counts as inactive or inconclusive; note: nearly all actives have a fitted effect of over 60% in size); details: LYMP1-002 lymphoblastoid cells, dead-cell protease fluorescence; series mostly up to 46.1 µM
# Summary of the method: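 Cells were plated, rested 5 hr, then treated with compound dilution series for 16 hr at 37 C. After adding substrate reagent and 60 min at room temperature, dead-cell protease fluorescence gave concentration-response curves fitted by the Hill equation.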
# [6] = target: Estrogen receptor (Homo sapiens) (UniProt P03372); assay: qHTS assay for small molecule agonists of estrogen receptor alpha signaling (AID 588514); details: ER-alpha-UAS-bla HEK293, beta-lactamase ratio, 18 h; series mostly up to 76.8 µM; note: nearly all actives have a fitted effect of over 70% in size
# Estrogen receptor (Homo sapiens), sequence (P03372 whole entry, looked up): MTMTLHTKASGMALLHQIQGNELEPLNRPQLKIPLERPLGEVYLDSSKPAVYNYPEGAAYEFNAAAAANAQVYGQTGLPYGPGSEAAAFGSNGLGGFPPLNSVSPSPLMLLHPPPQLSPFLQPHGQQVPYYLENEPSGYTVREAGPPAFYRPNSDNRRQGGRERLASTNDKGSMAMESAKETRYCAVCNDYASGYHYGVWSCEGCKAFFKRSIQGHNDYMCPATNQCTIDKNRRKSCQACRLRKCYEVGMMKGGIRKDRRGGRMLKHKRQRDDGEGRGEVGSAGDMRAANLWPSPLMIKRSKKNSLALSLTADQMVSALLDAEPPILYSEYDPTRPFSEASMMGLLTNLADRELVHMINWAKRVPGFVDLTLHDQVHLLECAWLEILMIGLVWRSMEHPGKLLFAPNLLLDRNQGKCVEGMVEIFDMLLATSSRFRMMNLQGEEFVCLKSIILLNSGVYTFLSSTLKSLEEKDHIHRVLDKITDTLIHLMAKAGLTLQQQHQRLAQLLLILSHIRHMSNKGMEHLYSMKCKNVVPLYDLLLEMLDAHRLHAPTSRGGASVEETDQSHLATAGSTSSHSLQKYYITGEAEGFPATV
# Summary of the method: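 Efficacy is expressed against 20 nM 17-beta-estradiol (100%) and DMSO basal (0%); EC50 from Hill equation. Assay: beta-lactamase reporter in ER-alpha-UAS-bla HEK 293 cells, 18 h compound incubation, CCF4 detection.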
# [7] = target: Glucocorticoid receptor (Homo sapiens) (UniProt P04150); assay: qHTS assay for small molecule agonists of glucocorticoid receptor signaling (AID 588532; active = well fitted curve in the direction sought with a large enough effect in the signal ratio, with a control signal flat; the % refers to the signal ratio); details: HeLa MMTV-bla, beta-lactamase ratio, agonist, 18 h; stronger effect = higher value; percent of dexamethasone control, DMSO zero
# Glucocorticoid receptor (Homo sapiens), sequence (P04150 whole entry, looked up): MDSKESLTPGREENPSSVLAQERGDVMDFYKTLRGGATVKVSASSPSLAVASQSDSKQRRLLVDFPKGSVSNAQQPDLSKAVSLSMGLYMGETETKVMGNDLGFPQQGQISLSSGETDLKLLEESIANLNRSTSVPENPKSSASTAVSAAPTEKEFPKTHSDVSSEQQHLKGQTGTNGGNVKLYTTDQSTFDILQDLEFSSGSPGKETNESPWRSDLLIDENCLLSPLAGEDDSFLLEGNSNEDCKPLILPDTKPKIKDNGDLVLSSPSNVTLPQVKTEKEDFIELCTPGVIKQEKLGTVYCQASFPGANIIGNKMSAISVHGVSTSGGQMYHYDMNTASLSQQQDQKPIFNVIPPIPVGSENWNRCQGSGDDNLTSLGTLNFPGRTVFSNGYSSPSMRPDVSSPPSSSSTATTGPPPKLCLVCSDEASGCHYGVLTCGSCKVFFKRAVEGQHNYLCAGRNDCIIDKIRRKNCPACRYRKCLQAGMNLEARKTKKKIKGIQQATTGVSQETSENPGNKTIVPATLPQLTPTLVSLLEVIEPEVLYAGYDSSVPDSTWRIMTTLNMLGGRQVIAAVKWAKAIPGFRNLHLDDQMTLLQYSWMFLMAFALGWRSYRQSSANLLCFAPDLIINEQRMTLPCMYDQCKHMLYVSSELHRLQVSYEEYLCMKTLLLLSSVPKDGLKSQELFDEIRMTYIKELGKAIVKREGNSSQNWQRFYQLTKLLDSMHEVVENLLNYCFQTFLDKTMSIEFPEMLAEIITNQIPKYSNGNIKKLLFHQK
# Summary of the method: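 MMTV-bla HeLa beta-lactamase reporter cells in 1% charcoal/dextran FBS medium, compounds up to 92 uM for 18 h at 37 C, CCF4 readout; normalized to 0.1 uM dexamethasone (100%), EC50 and efficacy from Hill fits.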
# [8] = qHTS assay for small molecule antagonists of peroxisome proliferator-activated receptor delta signaling (AID 588535; active = well fitted inhibition curve with a large enough effect in the signal ratio, with a control signal flat, not every such curve was filed as active; the % refers to the signal ratio;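 for max response: cells co-treated with a PPAR-delta agonist as stimulator during compound exposure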); details: HEK293T PPARd-UAS-bla, beta-lactamase FRET ratio, 18 h; 460 nm channel
# Summary of the method: (§1)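 Fluorescence from CCF4-loaded GeneBLAzer PPAR-delta-UAS-bla HEK293T cells (2 hrs RT loading) quantified reporter inhibition after an 18 hr, 37 C compound exposure across a titration.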
# [9] = target: Peroxisome proliferator-activated receptor delta (Homo sapiens) (UniProt Q03181); assay: as above; details: HEK293T PPARd-UAS-bla, beta-lactamase FRET ratio, 18 h; series mostly up to 76.7 µM
# Peroxisome proliferator-activated receptor delta (Homo sapiens), sequence (Q03181 whole entry, looked up): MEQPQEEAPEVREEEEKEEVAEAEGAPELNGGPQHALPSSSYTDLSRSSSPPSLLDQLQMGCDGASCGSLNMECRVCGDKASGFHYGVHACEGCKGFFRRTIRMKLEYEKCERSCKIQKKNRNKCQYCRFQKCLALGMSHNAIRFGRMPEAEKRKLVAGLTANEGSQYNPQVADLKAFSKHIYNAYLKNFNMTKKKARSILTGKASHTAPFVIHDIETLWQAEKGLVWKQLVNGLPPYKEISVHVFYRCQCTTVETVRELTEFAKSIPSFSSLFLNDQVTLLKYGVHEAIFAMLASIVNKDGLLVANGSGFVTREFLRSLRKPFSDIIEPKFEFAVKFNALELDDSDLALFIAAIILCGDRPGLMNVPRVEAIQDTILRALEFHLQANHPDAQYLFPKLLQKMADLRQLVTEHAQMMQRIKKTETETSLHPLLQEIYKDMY
# Summary of the method: as §1
# [10] = target: Vitamin D3 receptor (Homo sapiens) (UniProt P11473); assay: qHTS assay for small molecule antagonists of vitamin D receptor signaling (AID 588541); details: HEK293T VDR-UAS-bla, beta-lactamase ratio, antagonist mode; series mostly up to 76.7 µM;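 note: receptor activated by calcitriol during compound treatment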
# Vitamin D3 receptor (Homo sapiens), sequence (P11473 whole entry, looked up): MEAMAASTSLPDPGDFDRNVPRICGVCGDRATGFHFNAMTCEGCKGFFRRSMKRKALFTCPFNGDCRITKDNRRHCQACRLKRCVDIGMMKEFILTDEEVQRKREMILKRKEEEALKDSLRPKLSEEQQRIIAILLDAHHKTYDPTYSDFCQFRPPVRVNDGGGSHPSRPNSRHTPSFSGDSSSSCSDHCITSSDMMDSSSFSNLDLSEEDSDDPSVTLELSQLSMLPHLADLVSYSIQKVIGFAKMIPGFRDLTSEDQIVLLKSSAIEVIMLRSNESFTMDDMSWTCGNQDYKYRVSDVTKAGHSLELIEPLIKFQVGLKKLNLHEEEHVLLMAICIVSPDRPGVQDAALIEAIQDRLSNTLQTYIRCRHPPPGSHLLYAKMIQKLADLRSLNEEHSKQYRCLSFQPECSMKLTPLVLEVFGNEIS
# Summary of the method: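 VDR-UAS-bla HEK293T cells in 2% charcoal-stripped FBS were stimulated with 1-alpha,25-dihydroxyvitamin D3 (3 nM final) plus compound for 16 h at 37 C. The beta-lactamase CCF4 readout was normalized to 50 nM agonist and DMSO, and Hill fits gave IC50.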
# [11] = target: Thyroid hormone receptor beta (Homo sapiens) (UniProt P10828); assay: qHTS assay for small molecule antagonists of thyroid hormone receptor beta signaling (AID 588547; active = well fitted inhibition curve with a large enough effect in the signal ratio, with a control signal flat, not every such curve was filed as active; the % refers to the signal ratio;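 note: cells stimulated with 0.4 nM T3 agonist during compound exposure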); details: TR-UAS-bla HEK293, beta-lactamase ratio, antagonist mode, 18 h
# Thyroid hormone receptor beta (Homo sapiens), sequence (P10828 whole entry, looked up): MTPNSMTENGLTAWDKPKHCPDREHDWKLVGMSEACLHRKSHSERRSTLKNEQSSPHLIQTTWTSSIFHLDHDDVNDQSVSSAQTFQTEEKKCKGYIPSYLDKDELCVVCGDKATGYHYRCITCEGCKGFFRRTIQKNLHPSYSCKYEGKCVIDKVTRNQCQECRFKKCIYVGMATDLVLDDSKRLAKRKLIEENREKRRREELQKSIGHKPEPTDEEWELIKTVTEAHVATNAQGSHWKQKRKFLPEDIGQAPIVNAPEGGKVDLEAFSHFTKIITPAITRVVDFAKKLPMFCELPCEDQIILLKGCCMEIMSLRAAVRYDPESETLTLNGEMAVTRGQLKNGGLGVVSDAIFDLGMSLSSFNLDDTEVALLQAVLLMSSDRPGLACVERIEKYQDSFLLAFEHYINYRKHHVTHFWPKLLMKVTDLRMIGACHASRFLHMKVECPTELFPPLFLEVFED
# Summary of the method: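 TR-UAS-bla GripTite HEK293 cells in 2% charcoal/dextran FBS medium; compounds 0.59 nM to 92 uM with T3 at 0.4nM final, 18 h at 37 C. Beta-lactamase read by CCF4 fluorescence (460/530 nm); Hill fits gave IC50 and efficacy.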
# [12] = qHTS assay for small molecule activators of the nuclear factor-kappa B (NF-kB) signaling pathway (AID 651749; active = well fitted activation curve with a large enough effect in the signal ratio; the % refers to the signal ratio); details: NF-kB-bla ME-180 cells, beta-lactamase FRET ratio, 16 h; stronger effect = higher value
# Summary of the method: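 In this qHTS format, compounds acting as activators increase NF-kB-driven beta-lactamase in ME-180 cells, measured as disrupted FRET after 16 hr exposure at 37C and 5% CO2.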
# [13] = qHTS assay for small molecule antagonists of the retinoid-related orphan receptor gamma (ROR-gamma) signaling pathway - cell viability counter screen (AID 720652; active = well fitted curve in the direction sought with a large enough effect in the repeat runs; an effect the other way counts as inactive or inconclusive;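 note: CHO reporter cells with doxycycline-induced ROR-gamma expression; compound exposure lasted 16 hr before ATP read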); details: RORgamma reporter cell line viability counter screen; series mostly up to 92.2 µM
# Summary of the method: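 Steps: seed CHO cells bearing TET-inducible ROR and ROR response element-luciferase; rest 5 hr at 37 C; add compound, then doxycycline; incubate 16 hr; add CellTiter-Glo and read luminescence as ATP-based viability.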
# [14] = Cell Viability - HepG2 (AID 433); details: qHTS;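 note: potency is the fitted concentration of half-maximal effect; cells exposed to compound for 40 hours; potency for ATP loss meaning cytotoxicity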
# Summary of the method: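 Cytotoxicity read as ATP loss (CellTiter-Glo luminescence) after 40 hr compound exposure of HepG2, 1500 cells/well, 37 °C. AC50 by Hill equation; 0% set by DMSO, 100% inhibition by 100 uM tamoxifen.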
# [15] = target: Glucocorticoid receptor (Homo sapiens) (UniProt P04150); assay: qHTS assay for small molecule antagonists of glucocorticoid receptor signaling (AID 588533; active = well fitted inhibition curve with a large enough effect in the signal ratio, with a control signal flat, not every such curve was filed as active; the % refers to the signal ratio); details: HeLa MMTV-bla, GRE beta-lactamase ratio, antagonist mode, 18 h; series mostly up to 76.8 µM
# Summary of the method: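 Antagonist-mode qHTS: compound titrations added to GRE-bla HeLa cells, then dexamethasone 2 nM final; 18 h, 37 C. CCF4 FRET fluorescence normalized to dexamethasone and DMSO; IC50 from Hill fit.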
# [16] = qHTS assay to identify small molecules that stimulate interleukin-8 (IL-8) secretion (AID 651758; active = well fitted activation curve with a large enough effect in the signal ratio; the % refers to the signal ratio); details: HTRF ratio (665/615); series mostly up to 92.2 µM
# Summary of the method: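 Compounds are added to THP-1 cells (2000 per well) and left 16 hrs at 37 C. A labeled anti-IL-8 antibody pair is then added, and IL-8 secretion is measured by time-resolved FRET after 1-3 hrs at room temperature.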
# [17] = target: Vitamin D3 receptor (Homo sapiens) (UniProt P11473); assay: qHTS assay for small molecule agonists of vitamin D receptor signaling (AID 588543); details: HEK293T VDR-UAS-bla, beta-lactamase ratio, 16 h; series mostly up to 76.8 µM
# Summary of the method: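 Agonist-mode beta-lactamase reporter: HEK293T VDR-UAS-bla cells in charcoal-stripped 2% FBS, compound series 16 h 37 C, CCF4 2 h RT. EC50 from Hill fit, scaled against DMSO and 50 nM calcitriol control.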
# [18] = qHTS assay for small molecule agonists of the antioxidant response element (ARE) signaling pathway (AID 651741; active = well fitted activation curve with a large enough effect in the signal ratio; the % refers to the signal ratio); details: HepG2 ARE-bla reporter, beta-lactamase FRET ratio, 16 h; series mostly up to 96 µM
# Summary of the method: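 Stably integrated ARE-beta-lactamase reporter HepG2 cells; 16 h compound incubation, 37 C; LiveBLAzer FRET substrate 2 h at room temperature; fluorescence intensity.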
# [19] = target: Peroxisome proliferator-activated receptor gamma (Homo sapiens) (UniProt P37231); assay: qHTS assay for small molecule agonists of peroxisome proliferator-activated receptor gamma signaling (AID 588536; active = well fitted curve in the direction sought with a large enough effect in the signal ratio, with a control signal flat, not every such curve was filed as active; the % refers to the signal ratio); details: HEK293 PPARg-UAS-bla, beta-lactamase ratio, 16 h, percent of rosiglitazone response, DMSO as zero; series mostly up to 76.7 µM
# Peroxisome proliferator-activated receptor gamma (Homo sapiens), sequence (P37231 whole entry, looked up): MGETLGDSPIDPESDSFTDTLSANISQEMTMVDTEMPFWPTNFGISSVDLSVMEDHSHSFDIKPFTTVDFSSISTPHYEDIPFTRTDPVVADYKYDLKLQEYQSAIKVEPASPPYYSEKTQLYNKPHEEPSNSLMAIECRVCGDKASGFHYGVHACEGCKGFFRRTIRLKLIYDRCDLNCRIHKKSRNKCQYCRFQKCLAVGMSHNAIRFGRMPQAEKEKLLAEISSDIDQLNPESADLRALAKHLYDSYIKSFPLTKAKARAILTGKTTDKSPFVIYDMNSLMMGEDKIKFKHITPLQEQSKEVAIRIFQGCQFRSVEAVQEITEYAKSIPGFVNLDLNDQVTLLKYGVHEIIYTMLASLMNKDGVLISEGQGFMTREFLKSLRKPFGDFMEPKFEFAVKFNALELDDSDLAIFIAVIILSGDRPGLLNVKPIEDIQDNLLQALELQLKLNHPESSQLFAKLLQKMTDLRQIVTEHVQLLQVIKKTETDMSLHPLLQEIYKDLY
# Summary of the method: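 Beta-lactamase reporter read-out: CCF4 fluorescence (ex 405, em 460/530 nm) after 2 h at RT. HEK293 GeneBLAzer cells were treated for 16 h at 37 C. Hill fits gave EC50 and efficacy versus 2 uM rosiglitazone (100%) and DMSO (0%).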
# [20] = target: Peroxisome proliferator-activated receptor gamma (Homo sapiens) (UniProt P37231); assay: qHTS assay for small molecule antagonists of peroxisome proliferator-activated receptor gamma signaling (AID 588537; active = well fitted inhibition curve with a large enough effect in the signal ratio, with a control signal flat, not every such curve was filed as active; the % refers to the signal ratio;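 note: reporter cells co-stimulated with 50 nM rosiglitazone agonist during compound treatment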); details: HEK293 PPARg-UAS-bla, beta-lactamase ratio, antagonist mode; series mostly up to 76.8 µM
# Summary of the method: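 Fluorescence at 460 and 530 nm (405 nm excitation) reported beta-lactamase cleavage of CCF4 after 2 h room-temperature loading. HEK293 reporter cells in 1% charcoal/dextran-treated FBS had received compound and rosiglitazone for 16 h.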
Compound,Potency [1],Potency [2],Potency [3],Potency [4],Potency [5],Potency [6],activation [7],max response [8],outcome [9],outcome [10],activity change % (negative = inhibition) [11],activation [12],Potency [13],Potency [14],outcome [15],Potency [16],outcome [17],Potency [18],outcome [19],Potency [20]
ClC=CCl,> 92 µM (inactive),inactive,0.0631 µM (active),inactive,inactive,inactive,-2.58% (inactive),12.6%,inactive,inactive,-5.48% (inactive),0.173% (inactive),inactive,,,,,,,
O=[N+]([O-])c1ccc(Cl)cc1,,,inactive,inactive,inactive,,-1.26% (inactive) and -4.41% (inactive),,,inactive,3.07% (inactive) and -2.63% (inactive),-0.791% (inactive) and -0.89% (inactive),inactive,> 92 µM (inactive),inactive,,,,,
Nc1ccc(Oc2ccc(N)cc2)cc1,,inactive,,,inactive,,-1.85% (inactive) and -6.36% (inactive),31.7%,inactive,,,0.532% (inactive) and -1.89% (inactive),inactive,> 92 µM (inactive),inactive,inactive,,,,
ClCC(Cl)CCl,> 92 µM (inactive),inactive,inactive,inactive,,,-1.49% (inactive) and -1.66% (inactive),17.7%,inactive,inactive,0.0158% (inactive) and 2.43% (inactive),,,,inactive,,inactive,inactive,,
CC(Cl)CCl (configuration not stated),> 92 µM (inactive),inactive,inactive,inactive,inactive,inactive,4.13% (inactive),,,inactive,,,inactive,,inactive,,inactive,inactive,inactive,
C=CC(=O)OCC(C)C,> 92 µM (inactive),inactive,inactive,inactive,,inactive,-2.2% (inactive),-6.69%,inactive,inactive,-1.18% (inactive),0.0391% (inactive),inactive,,inactive,inactive,inactive,inactive,inactive,inactive
O=[N+]([O-])c1cccc(O)c1,,,inactive,inactive,inactive,,,,,inactive,6.02% (inactive),-0.57% (inactive),,> 92 µM (inactive),,inactive,inactive,,inactive,
C=C(C)CCl,> 92 µM (inactive),inactive,,inactive,inactive,inactive,15.7% (inactive),2.33%,inactive,inactive,-0.864% (inactive),-0.185% (inactive),inactive,,inactive,,,,inactive,
COc1ccc(C=O)cc1,> 92 µM (inactive),inactive,inactive,inactive,inactive,inactive,-0.198% (inactive),2.98%,inactive,inactive,19.4% (inactive),-0.721% (inactive),inactive,,inactive,inactive,inactive,inactive,inactive,
Nc1ccc(Cc2ccc(N)cc2)cc1,,,inactive,,inactive,,1.44% (inactive) and -0.448% (inactive),34.2% and -15.9%,inactive,inactive,,-0.031% (inactive) and 0.544% (inactive),inactive,> 92 µM (inactive),inactive,,inactive,,inactive,inactive
CCCCC(=O)Cl,> 92 µM (inactive),inactive,inactive,inactive,inactive,,,20%,inactive,inactive,,,inactive,,inactive,,inactive,,,
Nc1cc(Cl)cc(C(=O)O)c1Cl,> 92 µM (inactive),inactive,inactive,inactive,inactive,,,-17.7% and 9.43%,inactive,inactive,-1.41% (inactive),,inactive,,,,inactive,,,inactive
CCCCOC(C)=O,> 92 µM (inactive),inactive,inactive,inactive,inactive,inactive,,21.2%,inactive,,,-1.17% (inactive),inactive,,,,,inactive,inactive,inactive
